Values without a mark were called inactive. The source made the active and inactive calls.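 Rule for the calls: active = compounds that lower viability of the colon cancer cells in the luminescence readout, with no numeric limit stated; inactive = the rest.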

A short description of the experiment: CellTiter-Glo luminescent readout of SW480 viability loss, NPC library primary (AID 1117343). To be noted: CellTiter-Glo luminescence; at 20 µM (top of the series). For orientation: In ATP-based viability assays light output follows the ATP content of the culture.
Turning to `CCCCCCCC/C=C/C(=O)O`, the viability decrease (inhibition) is 85.3% (active). For `O=C(OCC(COC(=O)c1cccnc1)(COC(=O)c1cccnc1)COC(=O)c1cccnc1)c1cccnc1`, the viability decrease (inhibition) was -4.3%. Then `CCCCC(O)/C=C(C)/C=C/C=C/C(=O)N1CCCC1=O` (centres undefined), with 59.3% (active). The result for `CCCCCCCC/C=C\CCCCCCCCN` reads 147% (active); that for `C[N+](C)(CCOc1ccccc1)Cc1cccs1`, -11.3%; that for `CCCOc1ccc2c(c1)CC[C@@H]1[C@@H]2CC[C@]2(C)C(OC)CC[C@@H]12` (some centres undefined), 103% (active).

With `NS(=O)(=O)c1ccc(Cl)c(S(N)(=O)=O)c1`, the viability decrease (inhibition) was -5.6%. The result for `COc1ccc2c(c1)c(CC(=O)OC/C=C(\C)CC/C=C(\C)CCC=C(C)C)c(C)n2C(=O)c1ccc(Cl)cc1` reads 8.2%; that for `O=S(=O)(O)CC(S)CS` (centres undefined), 3.8%; that for `Cc1ccc2ccc(Cl)cc2n1`, 1.2%. Then `NC(=O)NS(=O)(=O)c1ccc(Cl)cc1`, with -13.4%; and `COc1cccc(CCc2ccccc2OCC(CN(C)C)OC(=O)CCC(=O)O)c1` (centres undefined), with 87.5% (active); and `Cc1cc(O)c(Cl)c(C)c1Cl`, with -0.8%. Then `COc1cccc2c1C(=O)c1c(O)c3c(c(O)c1C2=O)C[C@@](O)(C(=O)CO)C[C@@H]3O[C@H]1C[C@H](N)[C@H](O[C@@H]2CCCCO2)[C@H](C)O1`, with 81% (active).

For the compound `CCCCCCCCCC(=O)O`, the viability decrease (inhibition) was 49.5%.

Take `O=C(CCN1CCC(c2ccccc2)C1)c1ccc2c(c1)OCCO2` (centres undefined): the viability decrease (inhibition) was 158% (active). The result for `CNC(=O)c1cnn(-c2nc(N)c3ncn([C@@H]4O[C@H](CO)[C@@H](O)[C@H]4O)c3n2)c1` reads 6.8%; that for `O=C(O)Cc1cn(-c2ccccc2)nc1-c1ccc(Cl)cc1`, 16.1% (active); that for `CC1(S(=O)(=O)O)CC(=O)c2ccccc2C1=O` (centres undefined), 102% (active). Regarding `OCCCc1ccccc1`, the viability decrease (inhibition) was -15.8% (active). For `NC(N)=NN=C(/C=C/c1ccc([N+](=O)[O-])o1)/C=C/c1ccc([N+](=O)[O-])o1`, the viability decrease (inhibition) is 102% (active). `O=C1c2ccccc2CCc2ccccc21`: the viability decrease (inhibition) was -8.4%.

For the compound `Oc1ccccc1`, the viability decrease (inhibition) is 42.7%. Turning to `CCOC(=O)c1ccc(NC(=O)CN2CCCCC2)cc1`, the viability decrease (inhibition) is 24.7%. The result for `COc1ccccc1OC(=O)Oc1ccccc1OC` reads 31.6%; that for `CC1(C)CO[C@@H](CC(=O)O)CN1`, -7%.

In the case of `CCCCN=C(N)N=C(N)N`, the viability decrease (inhibition) was 54.5% (active).

On to `O=C(O)CCC(=O)C(=O)O`, for which the viability decrease (inhibition) was 2.9%. With `Cc1ccc(CCn2c3c(c4cc(Cl)ccc42)CN(C)CC3)cn1`, the viability decrease (inhibition) was 81.6% (active).

Take `C[C@@H](N)C(=O)O`: the viability decrease (inhibition) was 44.4%. In the case of `CCc1nnc(NS(=O)(=O)c2ccc(N)cc2)s1`, the viability decrease (inhibition) was 4.4%. Then `NS(=O)(=O)c1cc(-c2nn[nH]n2)c(NCc2cccs2)cc1Cl`, with 2.3%; and `O=C(O)CNC(=O)CNC(=O)CNC(=O)CSC(=O)c1ccccc1`, with 12.5%. Regarding `CCCCCCCCCCCCCCCCCCN(C)C`, the viability decrease (inhibition) is -27.7%.

In the case of `Oc1cccc(-c2c3nc(c(-c4cccc(O)c4)c4ccc([nH]4)c(-c4cccc(O)c4)c4nc(c(-c5cccc(O)c5)c5ccc2[nH]5)CC4)C=C3)c1`, the viability decrease (inhibition) is 141% (active). Then `C=CCNc1nc(NCC=C)nc(N2CCN(C(c3ccc(F)cc3)c3ccc(F)cc3)CC2)n1`, with 56.9% (active); and `O=C(CCN1CCN(CCO)CC1)N1c2ccccc2Sc2ccc(C(F)(F)F)cc21`, with 96.4% (active). The result for `COc1ccc(OC(=O)N(CC(=O)O)Cc2ccc(OCCc3nc(-c4ccccc4)oc3C)cc2)cc1` reads 105% (active); that for `Oc1ccc(CCNCCCCCCNCCc2ccccc2)cc1O`, 99.5% (active).

Source of the values: PubChem BioAssay.
